The whole screen tested about 31,000 sequences, of which about 1,400 (4.5%) were called active. The full list was thinned out, with actives kept by preference. Values without a mark were called inactive.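 The calls were made as follows: active = median seed-adjusted z-score above 1 or below -1; inactive = the rest.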
test: Novel Modifiers of Survival Motor Neuron (SMN) Protein: Gene Identification via Genome-wide siRNA Screen; conditions: HEK293T SMN2-luciferase reporter, siRNA knockdown, 72 h; actives lie on both sides
Source text: Spinal muscular atrophy (SMA) is the most common neuromuscular autosomal recessive disorder and one of the leading genetic causes of infant death. SMA results from mutations inducing loss of function or deletion in the survival of motor neuron-1 gene (SMN1), leading to deficiency of the survival motor neuron (SMN) protein. Although a second nearly identical gene, SMN2, is retained in humans, its expression primarily produces an aberrantly spliced isoform that is largely unstable and quickly degraded. We performed a genome-wide RNAi screen using a cell-based reporter assay to identify genes and pathways that modulate SMN protein stability. The screen identified over 200 genes that led to the greatest increase or decrease in luciferase expression.
Using HEK293T cells stably expressing a luciferase reporter that combines the promoter and splicing based cassettes in tandem with the major portion of the native SMN2 cDNA with luciferase, we performed a genome-wide RNAi screen to identify modulators of SMN protein levels. Luciferase is expressed when full-length SMN protein is generated with luminescence signal proportional to SMN protein levels. Our luciferase-based reporter assay was used to screen Ambion Silencer Select Human Druggable Genome siRNA library (10418 genes, 3 unique siRNAs per gene) using lipid-based reverse transfection.
Briefly, 1 pmol of each siRNA was spotted to a well of a 384-well plate (Corning, Corning, NY) and 20 microL of serum-free DMEM containing […] of Lipofectamine RNAiMax (Life Technologies, Carlsbad, CA) was then added to each well. Transfected cells were maintained at 37 degrees C in 5% CO2 for 72 hours, 20 microL of ONE-Glo Reagent (Promega) was added to wells for luciferase quantification. Raw luminescence reads were normalized to Ambion(R) Silencer(R) Negative Control #2 siRNA, then log10 transformed. A robust statistical measure of median absolute deviation (MAD) to standardize siRNA activities from each screen. Common Seed Analysis was used to help prioritize clean hits as opposed to those appearing to arise from seed based off-target effects. Candidate modulators were defined as the genes having a MAD score greater than 1.0 or less than -1.0.

Row | Sequence | median seed-adjusted z-score
1 | GGAUUAAAGUGUGAAGACUTT against PRKCD | -0.236
2 | GGAGAGAGCGUGUCCUACATT against SIRPA | -0.153
3 | CCAGCCCACUCAUCUCAUUTT against SNX30 | -0.157
4 | CUAUGAUCUCAACCAAAUATT against CD248 | -0.0191
5 | GCUUCUUAGCUGAGGAAAATT against RDH11 | -0.241
6 | CCCUCCAUGGAAUAGAAUATT against FCER1A | -0.0293
7 | CAGCACUAUUAGACAGGAATT against ZBTB40 | 0.187
8 | GCAGGGUGCACAUAUCAUUTT against VNN3 | 0.343
9 | GGAAAGAGUUCAGUCGGAATT against ZNF671 | -0.0551
10 | GCCCAUUUCAUCAACCUGATT against PRDM15 | 0.258
11 | ACUGGACAGUGGUAUCAGATT against UBASH3A | -1.1 (active)
12 | GGUCUUUGAUGCGAAGUUATT against DOCK2 | 0.151
13 | GAGUGGAGCGUACAUCCUATT against ZXDA | -0.0748
14 | CAAUCGAACGUAAACAACATT against ADD3 | 0.0741
15 | CACAACAUCUUGUAAGACUTT against GNG13 | -0.516
16 | GUACCAAUACUGAUAAGAATT against SLC9A11 | -0.12
17 | GGAUUAUGAAGAAUGGAAATT against ORC6L | 0
18 | GAACUGUGAAUUAGAUGUATT against F9 | 0.332
19 | AGGUUUAUGUGACCAAGCATT against KCTD8 | 0.0212
20 | GAAUGGGUCUUGUAAAUCATT against PPAT | -1.51 (active)
21 | GAAUUAACUUCAUGGUGAATT against PPM1K | 0.154
22 | GAGGCUUCAUUUUAGAAGATT against XPA | 2.03 (active)

Row | Sequence | median seed-adjusted z-score
23 | GGACAAAGCAUUGACAAUUTT against KCNJ13 | 0.327
24 | GCAGAAGGCUCAGUAGCUATT against NAT5 | -0.0124
25 | AGAUCUCCAUGGUCAGGAUTT against ACCN4 | -0.512
26 | CGUAAAUCCCUAAUCUUUATT against FOXJ1 | -0.553
27 | GGAAAAGGAACGGAAUAAATT against MLN | -0.422
28 | GGAUCGUGGUUGCAGGGAUTT against DNASE1 | -0.35
29 | AGGUCAAUGUGACUUUCCATT against KCNJ10 | -0.0371
30 | CAAACUAUCUCUGAAAAUATT against TRYX3 | 2.3 (active)
31 | GCUAUUGAAAGUACACCUATT against NARG1 | -1.02 (active)
32 | GAAUUACUCUGCCUCUAAATT against TAF7 | -0.593
33 | CCAAAUACAUCGCAUUAGATT against GTPBP4 | 1.01 (active)
34 | CGGACGAAGAGAUUGGGAATT against DRAP1 | 1.08 (active)
35 | GGCUACAACAUGACUCGUATT against FZD10 | -0.226
36 | GGCCUAUAAUGAAUACCCUTT against GLRA1 | 0
37 | CAUCACCUGUAGAACCUGATT against PIAS2 | -0.096
38 | GGAAAGUCCUGUUUGAUCATT against RHBDL3 | 0.56
39 | CUACUCAACAGACAUAAUATT against TRIP13 | 1 (active)
40 | GCCUAUCAGGAUCCCAGCATT against RIN1 | -0.0694
41 | ACAUCAACGUGGAACGAGATT against EIF4A1 | -1.05 (active)
42 | GCACCAAGCAUUAUGAAAATT against SDCBP | 0.0325
43 | GCAACACCCAGGUAGUUUUTT against EIF4A1 | -1.05 (active)
44 | CACCGACAAUAUAAAGGAATT against SLC25A32 | -0.299

Row | Sequence | median seed-adjusted z-score
45 | UCAUAUAGGCAAAAUUUAATT against POU3F2 | -0.179
46 | GGGACUGGGAUUUACGUUATT against MTMR11 | -0.0244
47 | AGCACUGCAUGUUCACCGATT against KLHL25 | -0.0146
48 | GAAUGAUUUUCCAAAUGGATT against SLC25A21 | -0.219
49 | GGACCUAUUCGUCAAAUCATT against SF3B14 | -1.26 (active)
50 | GGAUUCAACUUUACAAGAATT against BTD | -0.165
51 | GAAAUUCCACUGUAUCUAATT against COX7A2 | -0.0808
52 | CCGUUGCUCUAUCUUCGUATT against SETBP1 | 0.0232
53 | GGAUUUCUCAUGGAAGUUUTT against CUTC | -0.377
54 | CAUUAACAUUGUUCGCAAATT against ACO2 | -1.57 (active)
55 | GGUGUUGUUUCAUCGUUUUTT against CCNL1 | -1.26 (active)
56 | CGAAGCUAGUGGAACAGUATT against SF3A1 | -1.09 (active)
57 | GGACGCAGGUUUCUGUUUATT against CHRFAM7A | 0.115
58 | GGAUCGUGGUCUUUCCAAATT against FNTA | 1.04 (active)
59 | GACCUCACGUUGUCGAAGATT against GTPBP4 | 1.01 (active)
60 | GGGAGGGCAUCAACAAGAATT against RGS19 | 0.295
61 | CGACAAGCCCAAUGUUUAUTT against SSU72 | -1.64 (active)
62 | CACUAAAUGUGACUCCUGATT against TTC5 | -0.296
63 | GCACAAGGAGUGACCUUCUTT against GCHFR | -0.559
64 | AGAGGAUCAAGGUUUUAAATT against APBA2 | 1.66 (active)
65 | CAACGGCUCUUAGACCACATT against SPRY4 | -1.23 (active)
66 | GCAUACAUAUGGUAUAGCATT against DDX20 | -0.0137

Row | Sequence | median seed-adjusted z-score
67 | CGCUGAUACUAACAAUUGATT against AOX1 | -0.0717
68 | CGAAAUACGUGGAACUCAUTT against ACE | 0.0874
69 | GCAUUGUCCGUCUUCAUCATT against GLP1R | 0
70 | GGCUUUUAGAGUACGACAATT against ZFP30 | 0.211
71 | GGCCUUACCAAUCAUCAUUTT against SLC28A2 | -0.076
72 | CCACAGAGAUAAGCAGUCATT against IL15RA | -0.0113
73 | CCAUCUACCAGCUAAUCAATT against PIK3C2G | 0.0251
74 | GUGCCACCGGAGCUAGUAATT against KCNK4 | -0.446
75 | CAACUUGGACAAGACCUUATT against GYS1 | 0.874
76 | CCACCUAUUUGCACAAGGATT against POMT2 | -0.614
77 | GGAUGGACUUUAUCCAGCATT against TM7SF4 | 0.0246
78 | GGACAUUGAUUAUAUUGGATT against GALC | 0
79 | GCCUUUGGUUCGCAAGUUUTT against DYRK2 | 0
80 | CCUCAUGCCUUAAUGAUCATT against ZNF561 | -0.00904
81 | GGAACAGGAUGAAUAUGCATT against HADHB | -0.188
82 | GGGACUCUGUAUUCCCUCUTT against WFDC2 | -0.466
83 | AGAGAAUCCAGGAUCAGAATT against CHIT1 | -0.578
84 | AGUUCUUCCUAAUCCGAGATT against DOLPP1 | 0.00977
85 | GCCUGUAAGUUAUUAAAGATT against ARL4D | -0.523
86 | ACUUAAUGCCUGCCUAUUATT against CYP21A2 | -0.26
87 | CAACUUUGAGGUAAAGUCATT against PRPF19 | -0.485
88 | GACGACUUCUUGAACAGAATT against ZNF207 | -3.1 (active)

Row | Sequence | median seed-adjusted z-score
89 | CGCUUCAAGAGGUUCGGAATT against MLPH | -1.2 (active)
90 | GUAGCUUGCUACUCCAGAATT against POLR2D | -3.79 (active)
91 | CCGCGAAGAUGUUAGCAUUTT against PRSS12 | 0.119
92 | GAACAACACCAACAUAAGATT against SMOC1 | 0.0453
93 | GGGAUUAUCUUGCUUCCAATT against LPCAT2 | 0
94 | AGAACGUGCUCUUCGCUCATT against PRKAR1B | -0.0406
95 | GCUCCGCAAAUGUGGUUGATT against ZNF714 | 0
96 | GUCGAGUUGUAUCGCAUUATT against COX4I1 | -0.39
97 | GCAAUAGUCAGGAGCGAUATT against PPP1R10 | 1.41 (active)
98 | GGAUGGACAUGUCAAAUCUTT against RBL1 | -0.0547
99 | GGAGAUUCCAUAAGACAAUTT against ZNF114 | -0.303
100 | CGACAGAGGCAGACACAGATT against BATF | -0.0501
101 | CGAUGAAGGGUUCCGAUUATT against CR1 | 0.143
102 | CCAAUGAUGUAUGAUCUAATT against UBE3A | 0.0949
103 | GGUUCUAGCUGUCAACAUUTT against AP1G2 | 0.0657
104 | GGAGGCUCGUUUUCCCGUATT against EGR4 | 0
105 | GCAUCACCCAAGUAGUUAUTT against SFXN2 | 0.365
106 | GCUUCACCAGGGACGUGAATT against CD1D | -0.579
107 | CCAUCUCUACCGACGAAGATT against ARHGEF1 | -0.0658
108 | UGCUGACUUUUAACCCACATT against CDK4 | 0.346
109 | GGUGCGGAGAGAUGAGAUATT against PPM1M | 0
